PubChem BioAssay AID2716 (Broad Institute, 2010)
About 3,300 (1%) of roughly 320,000 compounds were called active.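 Rule for the calls: active = every valid replicate shows activation above 250% relative to neutral control wells; inactive = the rest, any valid replicate at or below 250%.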 Many of the other results were omitted from the sample, so actives are more common in it than they were.

Assay: restored growth of temperature-sensitive Mot1-301 yeast – S. cerevisiae, ATP luminescence, 38.5C, SUMOylation pathway inhibitor project, primary screen (AID 2716);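 note: OY570 slx delta 5 strain wells were the positive control but not used for scaling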
Conditions: S. cerevisiae Mot1-301 growth rescue, at 18.8 µM, stronger effect = higher value, percent above DMSO median, 100 means doubled

Structure (SMILES)	growth rescue
O=C(CN1CCCC1)N1CCN(c2ccccc2)CC1	0.51% (inactive)
COc1ccccc1NS(=O)(=O)c1ccc(C)c(C(=O)NNC(=O)c2csc(N3CCOCC3)n2)c1	6.56% (inactive)
O=C1C=CN2CCCC2CC1 (stereo unspecified)	51.5% (inactive)
COc1ccc(C(=O)NCC2CCCN2S(=O)(=O)c2cccs2)cc1OC (stereo unspecified)	134% (inactive)
COC(=O)c1ccc(OC(=O)c2nn(C)cc2Cl)c(OC)c1	-16.8% (inactive)
O=C(CCNC(=O)c1ccc([N+](=O)[O-])cc1)Nc1ccccc1N1CCOCC1	-1.52% (inactive)
CCOc1c(OC)cc(C2C(C#N)=C(N)Oc3n[nH]c(-c4ccncc4)c32)cc1OC (stereo unspecified)	365% (inactive)
Cc1nn(Cc2ccc(F)cc2)c(C)c1NC(=O)c1noc2c1CCc1ccccc1-2	-2.02% (inactive)
CN(C)/C(CN1CCCCC1)=C1\N=C(c2ccccc2)OC1=O	1740% (active)
O=C(CCNC(=O)c1ccc(Br)cc1)NCCCc1ccccc1	0.819% (inactive)
COc1ccc(C(=O)COC(=O)CN2C(=O)C3CC=CCC3C2=O)c(OC)c1 (stereo unspecified)	9.86% (inactive)
C/C(CC(O)(/C=N/O)c1ccccc1)=N\O (stereo unspecified)	0.714% (inactive)
O=C(OC1CCOC1=O)c1cccc(S(=O)(=O)Nc2ccc(F)cc2)c1 (stereo unspecified)	535% (active)
COc1ccc(C(C[N+](=O)[O-])n2nc(C)cc2C)cc1 (stereo unspecified)	383% (active)
CC(=O)c1ccc(S(=O)(=O)N2CCC(Oc3ccc(-n4cnnn4)cc3)CC2)cc1	-5.14% (inactive)
N#Cc1c(-c2ccccc2)nc(SCc2ccc([N+](=O)[O-])cc2)[nH]c1=O	10.6% (inactive)
O=C1CC(Sc2ncn[nH]2)C(=O)N1c1ccccc1 (stereo unspecified)	-26.4% (inactive)
Cc1nc(-c2nnc(SCC(=O)Nc3cc(C(F)(F)F)cc(C(F)(F)F)c3)n2C)cs1	16.5% (inactive)
O=C(Nc1nn(Cc2ccccc2F)cc1Br)c1cccs1	13% (inactive)
Cc1ccc(Cc2nnc(SCC(=O)Nc3ccc(C)cc3C)[nH]c2=O)cc1	3.03% (inactive)
Cc1ccc(C(c2sc3nc(C)nn3c2O)N2CCN(c3ccccc3)CC2)cc1 (stereo unspecified)	6.75% (inactive)
CO/N=C(/CS(=O)(=O)c1ccc(Br)cc1)c1ccc(OC)cc1	-7.59% (inactive)
O=C(CN1CCCCC1)N1c2ccccc2Sc2ccc(C(F)(F)F)cc21	1.37% (inactive)

Structure (SMILES)	growth rescue
Cc1ccc(N(C(=O)c2ccc(S(=O)(=O)N(C)C)cc2)C2C=CS(=O)(=O)C2)cc1 (stereo unspecified)	-4.36% (inactive)
CCOC(=O)c1ccc(N2C(=O)CC(N(C)Cc3ccccc3)C2=O)cc1 (stereo unspecified)	94.8% (inactive)
CC(=O)N1CCN(S(=O)(=O)c2ccc(C)c([N+](=O)[O-])c2)C1C(C)C (stereo unspecified)	-18.3% (inactive)
O=C(NNC(=O)c1ccc(-n2cncn2)c([N+](=O)[O-])c1)c1ccccc1	126% (inactive)
COc1ccc(CCC(=O)c2ccc(OC)cc2)cc1	34.5% (inactive)
COc1ccc(N(C)S(=O)(=O)c2cccc3nsnc23)cc1	-12.6% (inactive)
COc1cccc(NC(=O)c2nn(C34CC5CC(CC(C5)C3)C4)cc2[N+](=O)[O-])c1	384% (active)
Cc1ccccc1-c1nc(CS(=O)(=O)CC(=O)N2CCc3ccccc3C2)c(C)o1	-11.2% (inactive)
CCOc1ccc(/C=N/Nc2nncc(-c3ccccc3)n2)cc1OC	999% (active)
N#C/C(=C(\O)CCl)c1nnc2n1CCCCC2	10% (inactive)
CCN(CC)C(=O)C(=O)Nc1cccc(Br)c1	1.06% (inactive)
O=c1c2c(-c3ccccc3)ccnc2[nH]n1-c1ccccc1	-10.9% (inactive)
CC1CCN(C(=S)NC2CC3CCC2C3)CC1 (stereo unspecified)	8.2% (inactive)
Cc1cccn2c(=O)c3cc(C(=O)NCC4CCCO4)c(=N)n(Cc4ccc(F)cc4)c3nc12 (stereo unspecified)	-5.43% (inactive)
Cc1ccc(Cc2nnc(SCC(=O)Nc3ccccc3C)[nH]c2=O)cc1	579% (active)
O=[N+]([O-])/C=C/c1ccc2c(ccn2Cc2ccccc2)c1	436% (active)
COc1cc(CNCc2ccc3c(c2)OCO3)c([N+](=O)[O-])cc1OC	1080% (active)
Cc1cccc(-[n+]2c(-c3cccc(Br)c3)[nH]c3nc4ccccc4nc32)c1	655% (active)
CC(OC(=O)c1ccc(Cl)cc1O)C(=O)NCCC1=CCCCC1 (stereo unspecified)	17.1% (inactive)
CNC(=O)c1cccc2nc3ccccc3nc12	16% (inactive)
CCN1CCCC1CNC(=O)Cn1cnc2ccc(S(=O)(=O)N3CCC(C)CC3)cc2c1=O (stereo unspecified)	572% (active)
CCOc1ccc(N(CC(=O)NCCOc2ccccc2OC)S(=O)(=O)c2ccccc2)cc1	0.484% (inactive)
O=C(NCCc1ccco1)c1ccc(OCc2cn3ccccc3n2)cc1	-7.98% (inactive)

Structure (SMILES)	growth rescue
CN(CC(=O)NCc1cccnc1)S(=O)(=O)c1cc(Cl)ccc1Cl	249% (inactive)
O=C(Nc1ccncc1)c1c(F)cccc1F	-9.16% (inactive)
CCCCn1c(SCC(=O)NCCc2ccc(OC)c(OC)c2)nc2c1c(=O)n(C)c(=O)n2C	-22.4% (inactive)
Cn1c(=O)n(C)c2cc(C(=O)Nc3ccc(Br)cc3)ccc21	15% (inactive)
Cn1c(NC(=O)c2ccccc2)nc2ccccc21	4% (inactive)
O=C(O)CC(CC(=O)N1CCOCC1)c1ccccc1 (stereo unspecified)	-13.1% (inactive)
Cc1cccc(C)c1NC(=O)C(Cl)C(=O)c1ccccc1 (stereo unspecified)	474% (active)
CCOc1ccc(N(CC)S(=O)(=O)c2cccc3nsnc23)cc1	487% (active)
O=Cc1ccc(Oc2cccc(C(F)(F)F)c2)nc1	554% (active)
O=C(O)c1cnn2c(C(F)(F)F)cc(-c3ccccc3)nc12	310% (active)
CCn1c(SCC(=O)N/N=C/C=C/c2ccccc2[N+](=O)[O-])nnc1-c1ccccc1	-1.22% (inactive)
CCOC(=O)CCCCCC(=O)Nc1ccc2c(c1)CC(=O)N([C@@H](C)CO)C[C@H](C)[C@@H](CN(C)Cc1ccccc1)O2	-3.38% (inactive)
CCOC(=O)c1c(C)nn(-c2ncccc2NC(=O)CCC(=O)O)c1C	-17.7% (inactive)
COc1cccc(CC(=O)N2CCCC(CCC(=O)N3CCN(c4ccccn4)CC3)C2)c1 (stereo unspecified)	15% (inactive)
Cc1ccc(N(C(=O)c2ccc(CN3CCOCC3)o2)C(C(=O)NCCC(C)C)c2cccs2)c(C)c1 (stereo unspecified)	-1.16% (inactive)
CCc1ccccc1NC1c2ccccc2C(=O)N1c1cccnc1 (stereo unspecified)	462% (active)
CCC(CC)c1nnc(NC(=O)C2CCN(C(=O)c3ccco3)CC2)s1	-12.8% (inactive)
Cc1cccc(C)c1NC(=O)N1CC(C)OC(C)C1 (stereo unspecified)	-5.77% (inactive)
Cc1ccc(S(=O)(=O)N2CCN(c3ccccc3)CC2)cc1C	11.5% (inactive)
CCOc1ccc(C(C(=O)NCCOC)N(CCOC)C(=O)CCC(=O)Nc2ccccn2)cc1 (stereo unspecified)	0.544% (inactive)
Cc1ccc(CNC(=O)COC(=O)C2CCC2)cc1	-6.16% (inactive)
CCCc1c(C(=O)N/N=C(\C)CCc2ccc(OC)cc2)nnn1-c1nonc1N	3.62% (inactive)
CCOc1ccc(S(=O)(=O)NCCC(=O)N2CCCCCCC2)cc1	10% (inactive)

Structure (SMILES)	growth rescue
NC(N)=NCCCc1cn(CC(=O)N2CCNCC2)nn1	3.99% (inactive)
O=C(O)c1c(NC(=O)N2CCCC2)sc2c1CCCC2	2.52% (inactive)
Cc1ccc(C)c(S(=O)(=O)N2CCN(c3ncnc4sccc34)CC2)c1	-2.33% (inactive)
Cc1ccc(-c2cc(C(=O)N/N=C/C=C/c3ccccc3)n[nH]2)o1	-7.96% (inactive)
Cc1ccc2nc(-c3ccc(NC(=O)CN(C)S(=O)(=O)c4ccccc4)cc3)sc2c1	574% (active)
CC1(C)S[C@@H]2[C@H](NC(=O)COc3ccccc3)C(=O)N2C1C(=O)OCc1ccccc1 (stereo partly specified)	343% (active)
COc1cc(/C=N/O)cc(Br)c1OCc1cccc(Cl)c1	-7.89% (inactive)
Cc1ccc(Cn2c(SCC(=O)N/N=C/c3ccccc3OCC(=O)O)nc3ccccc32)cc1	29.2% (inactive)
COc1cc(-c2nc(S(=O)(=O)c3ccc(Cl)cc3)c(N(C)C)o2)cc(OC)c1OC	9.48% (inactive)
Cc1ccc(-c2cn3cc(C)ccc3n2)cc1	297% (active)
COc1ccc(Cl)cc1NC(=O)CNc1ccccc1F	0.922% (inactive)
Cc1csc(NC(=S)Nc2cccc(Cl)c2)n1	817% (active)
CCc1nn(-c2cc(Oc3cccc4ccccc34)nc(-c3ccccc3)n2)c(N)c1C#N	20.3% (inactive)
CC(CCc1ccccc1)NC(=O)COC(=O)c1ccc(F)cc1 (stereo unspecified)	11.7% (inactive)
O=C(NCc1ccccc1Cl)NC(=O)c1csc([N+](=O)[O-])c1	-7.29% (inactive)
O=C(c1ccc(F)cc1)n1c(=S)nc2ccccn21	-34.1% (inactive)
CC1=CC(=O)C=CC1(C)C(Cl)(Cl)Cl (stereo unspecified)	385% (active)
CC(=O)c1cc(CN2CCC(n3nccc3NC(=O)c3ccccc3Cl)CC2)cs1	13.8% (inactive)
COc1ccccc1-c1c(C#N)c(N)nc2c1CCC2	-0.44% (inactive)
O=S(=O)(NCCc1ccc(F)cc1)c1cccc2cccnc12	-5.12% (inactive)
CCN1CCCC1CNC(=O)c1cc2c(=O)n(C)c3ccccc3c2n1C (stereo unspecified)	-15.2% (inactive)
COc1ccc(/C=C(/CC(=O)Nc2ccc(C)cc2)c2nc3ccccc3s2)cc1	7.28% (inactive)
